Test results taken from the supplement of paper PMC10849652.
Of roughly 8,800 targets only a part is listed; those with a hit were picked by preference. About 0.5% of all pairs of compound and target were hits. A number with no mark means an inactive call.

Assays:
Experiment in all cases: log2 fold change, soluble protein after heating vs DMSO (PISA); higher = thermal stabilisation; K562 lysate, 10 uM; active = over 0.2 and 3.5 SD of the protein, either way, in both replicates (recomputed)
lapatinib = compound: CS(=O)(=O)CCNCc1ccc(-c2ccc3ncnc(Nc4ccc(OCc5cccc(F)c5)c(Cl)c4)c3c2)o1 [lapatinib]
Procedure, shortened: (§1)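 Quantification was by TMTpro 16plex LC-MS/MS with equalised channel sums, applied to the supernatant after 21,000xg for 90 min. Samples were crude K562 extract at 1 mg/mL protein in PBS pH 7.4 with 1 mM MgCl2, treated with 10 μM compound for 30 min, heated for 3 min across 48°C-58°C, pooled and brought to 0.5% NP-40 at 4°C. Values are log-two fold changes in thermal stability relative to solvent controls, from duplicates.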

pictilisib = compound: CS(=O)(=O)N1CCN(Cc2cc3nc(-c4cccc5[nH]ncc45)nc(N4CCOCC4)c3s2)CC1 [pictilisib]
Procedure, shortened: as §1

crizotinib = compound: C[C@@H](Oc1cc(-c2cnn(C3CCNCC3)c2)cnc1N)c1c(Cl)ccc(F)c1Cl [crizotinib]
Procedure, shortened: as §1

[1] = compound: C[C@H](C1=CC=C(C=C1)C(=O)NC2=C3C=CNC3=NC=C2)N
Procedure, shortened: as §1

duvelisib = compound: C[C@H](Nc1ncnc2nc[nH]c12)c1cc2cccc(Cl)c2c(=O)n1-c1ccccc1 [duvelisib]
Procedure, shortened: as §1

gandotinib = compound: Cc1cc(Nc2cc(CN3CCOCC3)c3nc(C)c(Cc4ccc(Cl)cc4F)n3n2)n[nH]1 [gandotinib]
Procedure, shortened: as §1

tozasertib = compound: Cc1cc(Nc2cc(N3CCN(C)CC3)nc(Sc3ccc(NC(=O)C4CC4)cc3)n2)n[nH]1 [tozasertib]
Procedure, shortened: as §1

doramapimod = compound: Cc1ccc(-n2nc(C(C)(C)C)cc2NC(=O)Nc2ccc(OCCN3CCOCC3)c3ccccc23)cc1 [doramapimod]
Procedure, shortened: as §1

bafetinib = compound: Cc1ccc(NC(=O)c2ccc(CN3CC[C@H](N(C)C)C3)c(C(F)(F)F)c2)cc1Nc1nccc(-c2cncnc2)n1 [bafetinib]
Procedure, shortened: as §1

[2] = compound: Cc1cccc(CC(=O)N2CCc3c2ccc(-c2cn(C)c4ncnc(N)c24)c3F)n1
Procedure, shortened: as §1

UniProt Q9H3S7, sequence (Q9H3S7 whole entry, looked up): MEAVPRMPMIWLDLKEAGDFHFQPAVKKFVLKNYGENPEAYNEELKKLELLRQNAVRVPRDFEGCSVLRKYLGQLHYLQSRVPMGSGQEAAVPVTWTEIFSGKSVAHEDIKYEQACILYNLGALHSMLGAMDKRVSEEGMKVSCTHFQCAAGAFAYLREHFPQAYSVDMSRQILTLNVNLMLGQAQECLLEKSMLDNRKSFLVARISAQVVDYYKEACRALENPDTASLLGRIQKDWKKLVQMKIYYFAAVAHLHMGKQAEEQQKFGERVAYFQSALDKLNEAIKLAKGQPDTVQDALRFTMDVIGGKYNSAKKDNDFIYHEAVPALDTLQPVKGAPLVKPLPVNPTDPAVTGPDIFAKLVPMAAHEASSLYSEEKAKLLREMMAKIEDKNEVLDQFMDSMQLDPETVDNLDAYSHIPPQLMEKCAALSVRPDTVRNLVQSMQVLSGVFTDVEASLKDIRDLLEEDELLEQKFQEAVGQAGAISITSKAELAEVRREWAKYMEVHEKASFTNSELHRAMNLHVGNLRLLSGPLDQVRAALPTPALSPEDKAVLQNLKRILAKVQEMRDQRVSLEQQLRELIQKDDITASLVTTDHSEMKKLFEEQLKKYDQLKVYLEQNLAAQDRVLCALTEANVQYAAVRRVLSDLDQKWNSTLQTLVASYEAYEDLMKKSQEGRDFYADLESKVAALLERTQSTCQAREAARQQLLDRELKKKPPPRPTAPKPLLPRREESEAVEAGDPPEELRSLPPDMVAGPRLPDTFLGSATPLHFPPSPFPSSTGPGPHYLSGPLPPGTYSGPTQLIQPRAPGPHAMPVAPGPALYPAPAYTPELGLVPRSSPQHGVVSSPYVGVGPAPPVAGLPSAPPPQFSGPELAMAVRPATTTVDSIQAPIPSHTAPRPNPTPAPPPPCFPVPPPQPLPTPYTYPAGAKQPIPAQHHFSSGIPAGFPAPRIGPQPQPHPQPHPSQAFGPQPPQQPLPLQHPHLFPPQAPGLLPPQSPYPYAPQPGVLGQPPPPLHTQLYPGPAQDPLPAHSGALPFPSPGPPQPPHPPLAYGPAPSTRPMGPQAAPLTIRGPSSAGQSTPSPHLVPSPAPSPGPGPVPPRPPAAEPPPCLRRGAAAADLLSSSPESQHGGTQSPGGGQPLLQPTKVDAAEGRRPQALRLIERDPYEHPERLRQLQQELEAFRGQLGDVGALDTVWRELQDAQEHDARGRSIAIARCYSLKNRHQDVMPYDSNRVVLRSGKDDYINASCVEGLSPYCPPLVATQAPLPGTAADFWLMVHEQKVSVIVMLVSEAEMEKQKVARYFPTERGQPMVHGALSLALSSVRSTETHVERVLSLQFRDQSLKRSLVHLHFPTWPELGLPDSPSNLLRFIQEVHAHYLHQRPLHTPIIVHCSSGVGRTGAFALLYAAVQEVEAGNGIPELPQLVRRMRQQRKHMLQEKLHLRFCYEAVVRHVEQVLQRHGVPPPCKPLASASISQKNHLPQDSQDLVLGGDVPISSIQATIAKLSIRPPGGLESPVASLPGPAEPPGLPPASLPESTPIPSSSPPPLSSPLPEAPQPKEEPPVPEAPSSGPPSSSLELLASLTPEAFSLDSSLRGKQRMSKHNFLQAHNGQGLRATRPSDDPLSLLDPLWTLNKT
UniProt O60825, sequence (O60825 whole entry, looked up): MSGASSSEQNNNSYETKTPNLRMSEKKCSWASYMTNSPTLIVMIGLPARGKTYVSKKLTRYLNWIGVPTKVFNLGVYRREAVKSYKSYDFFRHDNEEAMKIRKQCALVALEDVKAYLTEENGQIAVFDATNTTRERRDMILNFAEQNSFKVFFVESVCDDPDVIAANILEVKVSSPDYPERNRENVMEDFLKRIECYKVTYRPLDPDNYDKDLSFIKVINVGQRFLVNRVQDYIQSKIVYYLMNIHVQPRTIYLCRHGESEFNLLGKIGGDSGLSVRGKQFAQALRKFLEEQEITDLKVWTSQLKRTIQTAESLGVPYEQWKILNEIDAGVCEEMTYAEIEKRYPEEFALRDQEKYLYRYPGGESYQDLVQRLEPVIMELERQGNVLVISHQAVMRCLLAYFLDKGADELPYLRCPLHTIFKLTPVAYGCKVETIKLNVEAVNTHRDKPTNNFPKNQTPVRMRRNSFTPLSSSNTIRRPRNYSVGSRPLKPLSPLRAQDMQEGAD
UniProt Q8TBX8, sequence (Q8TBX8 whole entry, looked up): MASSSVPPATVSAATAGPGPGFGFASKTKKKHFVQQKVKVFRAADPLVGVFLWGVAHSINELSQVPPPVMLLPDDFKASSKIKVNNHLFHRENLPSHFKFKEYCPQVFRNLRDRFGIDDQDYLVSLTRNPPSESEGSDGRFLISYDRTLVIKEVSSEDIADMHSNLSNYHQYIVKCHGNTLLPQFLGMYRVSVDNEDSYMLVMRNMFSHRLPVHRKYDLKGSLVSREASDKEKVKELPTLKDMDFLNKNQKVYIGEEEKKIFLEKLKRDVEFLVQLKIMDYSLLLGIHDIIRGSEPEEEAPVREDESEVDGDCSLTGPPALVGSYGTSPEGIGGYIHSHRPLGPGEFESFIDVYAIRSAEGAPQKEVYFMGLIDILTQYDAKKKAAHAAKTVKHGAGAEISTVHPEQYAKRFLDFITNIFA
UniProt Q86UU1, sequence (Q86UU1 whole entry, looked up): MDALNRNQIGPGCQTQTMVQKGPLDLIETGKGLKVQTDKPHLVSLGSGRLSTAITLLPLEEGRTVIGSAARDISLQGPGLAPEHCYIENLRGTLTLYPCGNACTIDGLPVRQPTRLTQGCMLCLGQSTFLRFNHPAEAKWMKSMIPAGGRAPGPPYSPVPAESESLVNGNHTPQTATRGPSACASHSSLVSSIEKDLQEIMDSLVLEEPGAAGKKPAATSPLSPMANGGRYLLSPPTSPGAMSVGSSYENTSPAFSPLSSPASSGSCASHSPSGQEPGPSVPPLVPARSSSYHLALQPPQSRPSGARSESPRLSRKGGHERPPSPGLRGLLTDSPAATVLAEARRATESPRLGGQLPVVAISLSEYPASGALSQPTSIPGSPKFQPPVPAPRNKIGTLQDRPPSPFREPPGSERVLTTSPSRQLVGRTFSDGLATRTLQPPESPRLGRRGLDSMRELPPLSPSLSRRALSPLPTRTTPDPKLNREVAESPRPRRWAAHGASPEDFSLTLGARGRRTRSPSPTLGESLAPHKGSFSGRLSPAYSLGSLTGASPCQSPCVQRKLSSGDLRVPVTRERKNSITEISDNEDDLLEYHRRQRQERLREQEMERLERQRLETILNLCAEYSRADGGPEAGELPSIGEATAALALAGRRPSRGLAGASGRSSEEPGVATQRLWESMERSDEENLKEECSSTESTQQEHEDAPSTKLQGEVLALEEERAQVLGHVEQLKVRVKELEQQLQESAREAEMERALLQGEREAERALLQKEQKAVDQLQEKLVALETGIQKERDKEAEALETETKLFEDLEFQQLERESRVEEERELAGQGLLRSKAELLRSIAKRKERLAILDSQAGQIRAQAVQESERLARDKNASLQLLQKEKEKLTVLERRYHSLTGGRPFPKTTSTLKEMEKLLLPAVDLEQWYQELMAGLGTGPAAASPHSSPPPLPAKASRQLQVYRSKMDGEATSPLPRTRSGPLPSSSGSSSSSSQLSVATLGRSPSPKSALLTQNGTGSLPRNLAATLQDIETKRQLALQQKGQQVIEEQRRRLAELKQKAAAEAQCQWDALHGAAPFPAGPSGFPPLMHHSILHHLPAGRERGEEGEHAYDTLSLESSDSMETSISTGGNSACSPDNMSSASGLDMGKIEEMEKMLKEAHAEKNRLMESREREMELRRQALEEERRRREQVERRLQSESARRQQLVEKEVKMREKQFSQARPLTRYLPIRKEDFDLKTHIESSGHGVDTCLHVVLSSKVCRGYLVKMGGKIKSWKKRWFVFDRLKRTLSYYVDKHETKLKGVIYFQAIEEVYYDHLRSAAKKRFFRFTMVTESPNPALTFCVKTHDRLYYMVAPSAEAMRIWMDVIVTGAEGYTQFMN
UniProt O00764, sequence (O00764 whole entry, looked up): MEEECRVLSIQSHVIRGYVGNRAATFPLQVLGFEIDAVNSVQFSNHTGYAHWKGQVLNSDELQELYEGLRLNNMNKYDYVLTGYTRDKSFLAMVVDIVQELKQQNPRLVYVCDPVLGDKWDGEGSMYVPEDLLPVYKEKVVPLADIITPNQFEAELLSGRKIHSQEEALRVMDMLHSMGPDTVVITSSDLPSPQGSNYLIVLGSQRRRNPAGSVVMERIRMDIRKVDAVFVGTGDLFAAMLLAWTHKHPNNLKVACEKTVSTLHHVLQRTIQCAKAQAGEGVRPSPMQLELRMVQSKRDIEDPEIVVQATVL
UniProt Q9UHV9, sequence (Q9UHV9 whole entry, looked up): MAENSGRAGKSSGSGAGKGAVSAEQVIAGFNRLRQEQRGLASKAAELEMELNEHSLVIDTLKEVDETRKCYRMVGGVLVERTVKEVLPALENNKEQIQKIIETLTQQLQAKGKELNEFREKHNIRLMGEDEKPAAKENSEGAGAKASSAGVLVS
UniProt O60927, sequence (O60927 whole entry, looked up): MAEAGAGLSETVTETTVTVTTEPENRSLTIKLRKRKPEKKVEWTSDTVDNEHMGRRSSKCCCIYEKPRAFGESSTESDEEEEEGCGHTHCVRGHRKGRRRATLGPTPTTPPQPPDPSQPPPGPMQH
UniProt P50336, sequence (P50336 whole entry, looked up): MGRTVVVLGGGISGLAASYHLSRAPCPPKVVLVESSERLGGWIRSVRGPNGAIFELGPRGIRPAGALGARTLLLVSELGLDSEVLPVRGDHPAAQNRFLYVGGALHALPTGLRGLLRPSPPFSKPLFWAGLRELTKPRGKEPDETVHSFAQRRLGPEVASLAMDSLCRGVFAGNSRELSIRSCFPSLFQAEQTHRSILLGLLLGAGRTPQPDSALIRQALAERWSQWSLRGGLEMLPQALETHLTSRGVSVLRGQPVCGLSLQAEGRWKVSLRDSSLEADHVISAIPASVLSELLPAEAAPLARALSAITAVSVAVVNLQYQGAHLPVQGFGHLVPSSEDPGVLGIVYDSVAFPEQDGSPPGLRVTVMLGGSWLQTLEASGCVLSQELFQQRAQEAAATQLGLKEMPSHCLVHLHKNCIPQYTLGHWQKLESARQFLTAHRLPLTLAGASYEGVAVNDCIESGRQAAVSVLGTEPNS

Target | log2 fold change (lapatinib) | log2 fold change (pictilisib) | log2 fold change (crizotinib) | log2 fold change [1] | log2 fold change (duvelisib) | log2 fold change (gandotinib) | log2 fold change (tozasertib) | log2 fold change (doramapimod) | log2 fold change (bafetinib) | log2 fold change [2]
PDXK (UniProt O00764) | -0.026 | 0.014 | 0.004 | -0.134 | 0.041 | 0.109 | -0.014 | -0.072 | 0.046 | 0.083
PPP1R11 (UniProt O60927) | 0.01 | -0.016 | -0.069 | 0.153 | -0.054 | -0.048 | 0.022 | -0.022 | 0.099 | -0.071
PTPN23 (UniProt Q9H3S7) | 0.003 | -0.028 | -0.014 | 0.005 | -0.023 | -0.031 | 0.013 | 0.016 | -0.032 | 0.023
PI4KA (UniProt P42356) | -0.03 | 0.097 | -0.005 | -0.043 | 0.189 | -0.033 | 0.013 | -0.002 | -0.075 | 0.073
PRKDC (UniProt P78527) | -0.032 | 0.155 | -0.026 | -0.088 | 0.298 | 0.132 | -0.03 | -0.038 | -0.146 | -0.074
POLR3E (UniProt Q9NVU0) | -0.014 | -0.001 | 0.003 | -0.001 | 0.01 | -0.028 | -0.011 | -0.001 | -0.018 | 0.013
PRRC2A (UniProt P48634) | -0.02 | -0.017 | 0.06 | 0.011 | -0.001 | 0.007 | -0.013 | -0.073 | 0.031 | -0.058
PFKFB2 (UniProt O60825) | 0.006 | 0.001 | 0.017 | -0.016 | -0.015 | -0.035 | 0.038 | -0.018 | -0.07 | 0.01
PLXNB2 (UniProt O15031) | -0.033 | -0.068 | -0.014 | -0.019 | 0.031 | -0.046 | 0.027 | -0.044 | -0.004 | 0.031
PPOX (UniProt P50336) | 0.379 (active) | 0.111 | -0.068 | -0.075 | 0.04 | 0.581 (active) | 0.003 | 0.206 | -0.028 | 0.11
PHLDB1 (UniProt Q86UU1) | -0.052 | 0.034 | -0.154 | -0.06 | -0.028 | 0.073 | -0.047 | 0.076 | -0.112 | 0.031
PIR (UniProt O00625) | 0.017 | -0.05 | 0.019 | 0.099 | -0.035 | -0.058 | -0.008 | -0.021 | 0.008 | -0.006
PRKD2 isoform 3 (UniProt Q9BZL6) | 0.087 | -0.009 | -0.043 | -0.047 | 0.05 | -0.15 | 0.019 | -0.002 | 0.02 | -0.01
PIP4K2C (UniProt Q8TBX8) | -0.043 | 0.063 | -0.036 | -0.128 | 0.033 | 0.109 | -0.06 | 0.006 | 0.664 (active) | -0.032
PPP3CA isoform 2 (UniProt Q08209) | -0.008 | 0.085 | 0.048 | 0.075 | 0.008 | -0.099 | -0.068 | -0.006 | -0.026 | -0.091
PFDN2 (UniProt Q9UHV9) | -0.001 | -0.017 | 0.054 | 0.365 (active) | 0 | -0.1 | 0.053 | 0.005 | -0.064 | -0.13
